# Values joined by “and” are separate entries in the source; they are usually repeats but may differ in a detail not shown here. Equal entries are not always repeated. Results filed as inconclusive are left out. A call without a number means that no potency is given here. Unmarked numbers belong to inactive results. Active and inactive are the calls of the source. Unless noted, calls come from the whole dose curve; as a rule, active = well fitted curve in the direction sought with a large enough effect; inconclusive = small, poorly fitted or top-dose-only effect, or another doubt; inactive = no such curve, though single readings can be large; an effect the other way counts as inactive or inconclusive.
# Tests used:
# [1] = Counterscreen qHTS for small molecule stabilizers of the endoplasmic reticulum resident proteome: GLuc-NoTag assay (AID 1508627);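 note: SH-SY5Y cells given compound then 100 nM thapsigargin to empty ER calcium; series mostly up to about 76 µM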
# How it was run: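 Luminescence of Gaussia luciferase secreted into the medium (coelenterazine, 0.07x final, unlysed cells) was the read-out. Human SH-SY5Y neuroblastoma cells constitutively secreting untagged GLuc received compound for 19 h, then 100 nM thapsigargin for 4 h.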
# [2] = Confirmatory qHTS for small molecule stabilizers of the endoplasmic reticulum resident proteome: Secreted ER Calcium Modulated Protein (SERCaMP) assay (AID 1508628); note: nearly all actives have a fitted effect of over 40% in size; note: potency is the fitted concentration of half-maximal effect
# How it was run: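 We seeded SH-SY5Y-GLuc-SERCaMP cells, added compounds (three concentrations in the primary run, eleven up to 76.6 uM in confirmation), incubated 16 h, depleted ER calcium with thapsigargin, and read luciferase 4 h later.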
# [3] = biological target: Cytochrome P450 2D6 (Homo sapiens) (UniProt P10635); test: Cytochrome P450 family 2 subfamily D member 6 (CYP2D6) small molecule antagonists: luciferase biochemical (cell-free) qHTS assay (AID 1645840; active = well fitted curve in the direction sought with a large enough effect in the repeat runs; an effect the other way counts as inactive or inconclusive; note: nearly all actives have a fitted effect of over 55% in size; note: potency is the fitted concentration of half-maximal effect; for activity change, negative = inhibition: series mostly up to about 57 µM)
# How it was run: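 P450-Glo luminescent screen: recombinant CYP2D6 enzyme–proluciferin substrate mix preincubated with compound 10 min at room temperature, then NADPH regeneration added for 1 h at room temperature. Detection reagent added for 20 min; luciferin light read as relative luminescence units.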
# [4] = biological target: Cytochrome P450 2C9 (Homo sapiens) (UniProt P11712); test: Cytochrome P450 family 2 subfamily C member 9 (CYP2C9) small molecule antagonists: luciferase biochemical (cell-free) qHTS assay (AID 1645842; active = well fitted curve in the direction sought with a large enough effect in the repeat runs; an effect the other way counts as inactive or inconclusive; note: nearly all actives have a fitted effect of over 55% in size; note: potency is the fitted concentration of half-maximal effect; for activity change, negative = inhibition: series mostly up to about 57 µM)
# How it was run: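 Luminescence, after 20 min with luciferin detection reagent, reflected CYP2C9 turnover during a 1 h NADPH-driven reaction at 37C. Enzyme-substrate mix contained 0.4% bovine serum albumin and was preincubated with compound 10 min at room temperature.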
# Papain (Carica papaya) = Papain (Carica papaya) (UniProt P00784); test: Primary qHTS assay for inhibitors of the protease papain (AID 1645873);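 note: papain turnover of Z-FR-AMC read as the AMC fluorescence gain over 10 min; series mostly up to about 50 µM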
# [5] = Cell Viability qHTS for small molecule stabilizers of the endoplasmic reticulum resident proteome (AID 1508629); settings: cell viability counter-screen, 100 nM thapsigargin for final 4 h;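 note: human SH-SY5Y neuroblastoma cells carrying the GLuc-SERCaMP reporter; compound exposure about 46 h in total before the viability read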
# [6] = Primary qHTS for small molecule stabilizers of the endoplasmic reticulum resident proteome: Secreted ER Calcium Modulated Protein (SERCaMP) assay (AID 1508630); note: potency is the fitted concentration of half-maximal effect
# How it was run: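 GLuc-SERCaMP-expressing SH-SY5Y cells, pretreated 16 h with compound, are challenged with thapsigargin to empty ER calcium stores; after 4 h, coelenterazine is added directly to the medium and luminescence is imaged.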
# [7] = A High-Content qHTS Against Drug Library for the Identification of Small Molecules that Inhibit DYT1 Early Onset Primary Dystonia-Associated Cell Pathology (AID 1645839; calls by dose curve; note: series mostly up to about 46 µM)
# How it was run: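 In this high-content image screen, delE TorsinA mislocalization in inducible Flp-In 293 cells is scored as %pathology, with cell count serving as the counterscreen. Compound exposure lasts 48 h under tetracycline induction in reduced-serum medium.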
# [8] = Primary qHTS for inhibitors of nuclear receptor binding SET domain protein 2 (NSD2) in an isogenic RCH-ACV NSD2 p.E1099K mutant (9B) (AID 1645876); note: nearly all actives have a fitted effect of over 70% in size
# Cytochrome P450 2C9 (Homo sapiens), sequence (P11712 whole entry, looked up): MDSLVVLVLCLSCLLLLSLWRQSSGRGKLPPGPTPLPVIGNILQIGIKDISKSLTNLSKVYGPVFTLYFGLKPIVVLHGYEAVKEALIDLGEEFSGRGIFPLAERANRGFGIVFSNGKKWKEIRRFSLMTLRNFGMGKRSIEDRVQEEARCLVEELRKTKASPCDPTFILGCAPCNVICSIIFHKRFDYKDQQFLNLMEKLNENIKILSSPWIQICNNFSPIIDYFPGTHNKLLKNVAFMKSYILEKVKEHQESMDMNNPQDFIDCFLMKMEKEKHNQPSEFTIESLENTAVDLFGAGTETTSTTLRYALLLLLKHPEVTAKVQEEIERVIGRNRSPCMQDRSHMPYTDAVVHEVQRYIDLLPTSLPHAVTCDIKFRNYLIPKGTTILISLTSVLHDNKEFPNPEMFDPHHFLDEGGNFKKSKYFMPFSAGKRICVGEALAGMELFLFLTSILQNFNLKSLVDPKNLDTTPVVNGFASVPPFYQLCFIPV
# Papain (Carica papaya), sequence (P00784 whole entry, looked up): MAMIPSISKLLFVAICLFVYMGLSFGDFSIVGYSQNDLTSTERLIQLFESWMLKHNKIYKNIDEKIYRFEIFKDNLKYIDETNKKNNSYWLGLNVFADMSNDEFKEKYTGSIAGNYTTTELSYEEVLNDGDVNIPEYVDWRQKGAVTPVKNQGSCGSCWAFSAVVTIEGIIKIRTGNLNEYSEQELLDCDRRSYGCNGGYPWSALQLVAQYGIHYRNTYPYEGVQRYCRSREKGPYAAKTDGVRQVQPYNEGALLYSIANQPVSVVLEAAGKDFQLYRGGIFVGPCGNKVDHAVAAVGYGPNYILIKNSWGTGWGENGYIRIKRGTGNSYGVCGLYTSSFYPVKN
# Cytochrome P450 2D6 (Homo sapiens), sequence (P10635 whole entry, looked up): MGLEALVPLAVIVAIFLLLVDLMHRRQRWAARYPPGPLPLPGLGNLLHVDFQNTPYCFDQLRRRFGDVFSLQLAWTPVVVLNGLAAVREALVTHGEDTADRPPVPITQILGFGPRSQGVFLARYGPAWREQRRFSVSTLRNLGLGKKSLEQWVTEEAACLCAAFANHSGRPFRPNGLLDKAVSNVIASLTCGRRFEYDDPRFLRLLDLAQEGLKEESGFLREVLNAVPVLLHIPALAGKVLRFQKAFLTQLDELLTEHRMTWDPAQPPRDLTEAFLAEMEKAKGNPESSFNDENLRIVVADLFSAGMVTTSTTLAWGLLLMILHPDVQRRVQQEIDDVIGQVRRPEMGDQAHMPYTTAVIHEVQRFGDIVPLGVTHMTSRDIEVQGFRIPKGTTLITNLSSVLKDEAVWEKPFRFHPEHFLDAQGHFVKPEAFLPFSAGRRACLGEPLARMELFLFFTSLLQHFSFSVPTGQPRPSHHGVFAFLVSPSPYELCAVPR
compound,measurement,setting,value
CCC(=O)c1ccc2c(c1)N(CCCN(C)C)c1ccccc1S2,Potency,[1],inactive
same,Potency,[2],inactive
same,Potency,[3],0.49 µM (active)
same,Potency,[4],inactive
same,Potency,Papain (Carica papaya),inactive
Cc1nc2sccn2c(=O)c1CCN1CCC(=C(c2ccc(F)cc2)c2ccc(F)cc2)CC1,Potency,[1],inactive
same,max response,[5],-2.38%
same,Potency,[3],3.09 µM (active)
same,Potency,Papain (Carica papaya),inactive
CN1CCN(C2=Nc3ccccc3Oc3ccc(Cl)cc32)CC1,Potency,[1],inactive
same,max response,[5],14.4%
same,Potency,[3],3.89 µM (active)
same,Potency,[4],inactive
same,Potency,Papain (Carica papaya),inactive
CCCCNc1ccc(C(=O)OCCN(C)C)cc1,Potency,[1],inactive
same,max response,[5],13.7% and 3.85% and 11.6%
same,Potency,[6],inactive
same,Potency,[7],inactive
same,Potency,Papain (Carica papaya),inactive
same,Potency,[8],inactive
NC(=Nc1ccccc1)Nc1ccccc1,Potency,[1],inactive
same,Potency,[2],3.55 µM (active) and 5.62 µM (active) and 355 nM (active)
same,max response,[5],21.8%
same,Potency,[6],3.16 µM (active)
same,Potency,[7],inactive
same,Potency,[3],461 nM (active) and 1.55 µM (active)
same,Potency,[4],inactive
CCO/C([O-])=N/c1c[n+](N2CCOCC2)no1,Potency,[6],inactive
same,Potency,[7],inactive
same,Potency,[3],inactive
same,Potency,[4],inactive
same,Potency,Papain (Carica papaya),inactive
same,Potency,[8],inactive
Cc1nc2ccccn2c(=O)c1CCN1CCC(C(=O)c2ccc(F)cc2)CC1,Potency,[6],inactive
same,Potency,[7],inactive
same,Potency,[3],2.19 µM (active)
same,Potency,[4],inactive
same,Potency,[8],inactive
C[C@]12C=CC(=O)C=C1CC[C@H]1[C@@H]3C[C@@H](O)[C@](O)(C(=O)CO)[C@@]3(C)C[C@H](O)[C@@]12F,Potency,[6],inactive
same,Potency,[7],inactive
same,Potency,[3],inactive
same,Potency,[4],inactive
same,Potency,Papain (Carica papaya),inactive
same,Potency,[8],inactive
CCCN(CCC)C(=O)C(CCC(=O)O)NC(=O)c1ccccc1 (stereo unspecified),Potency,[6],inactive
same,Potency,[7],inactive
same,Potency,[3],inactive
same,Potency,[4],inactive
same,Potency,Papain (Carica papaya),inactive
same,Potency,[8],inactive
O=C(CCNNC(=O)c1ccncc1)NCc1ccccc1,Potency,[6],inactive
same,Potency,[7],inactive
same,Potency,[3],15.5 µM (active)
same,Potency,[4],5.49 µM (active)
same,Potency,Papain (Carica papaya),inactive
same,Potency,[8],inactive
CCN(CC)CCNC(=O)c1ccc(NC(C)=O)cc1,Potency,[6],inactive
same,Potency,[7],inactive
same,Potency,[4],inactive
same,Potency,Papain (Carica papaya),inactive
same,Potency,[8],inactive
CCN(CC)CCNC(=O)c1cc(S(C)(=O)=O)ccc1OC,Potency,[6],inactive
same,Potency,[7],inactive
same,Potency,[4],inactive
same,Potency,Papain (Carica papaya),inactive
same,Potency,[8],inactive
COc1ccc([C@@H]2Sc3ccccc3N(CCN(C)C)C(=O)[C@@H]2OC(C)=O)cc1,Potency,[6],inactive
same,Potency,[7],inactive
same,Potency,[3],inactive
same,Potency,[4],inactive
same,Potency,Papain (Carica papaya),inactive
same,Potency,[8],inactive
FC(F)(F)c1ccccc1-n1ccnc1,Potency,[6],inactive
same,Potency,[7],inactive
same,Potency,[3],3.47 µM (active)
same,Potency,[4],13.8 µM (active)
same,Potency,[8],inactive
CO[C@@]1(NC(=O)CSCC#N)C(=O)N2C(C(=O)O)=C(CSc3nnnn3C)CS[C@@H]21,Potency,[6],inactive
same,Potency,[7],inactive
same,Potency,[3],inactive
same,Potency,[4],inactive
same,Potency,[8],inactive
CN=C(NC#N)NCCSCc1nc[nH]c1C,Potency,[6],inactive
same,Potency,[7],inactive
same,Potency,[4],13.8 µM (active)
same,Potency,Papain (Carica papaya),inactive
same,Potency,[8],inactive
C[C@@H](O)[C@H]1C(=O)N2C(C(=O)O)=C(SCCN=CN)C[C@H]12,Potency,[6],inactive
same,Potency,[7],inactive
same,Potency,[3],inactive
same,Potency,Papain (Carica papaya),inactive
same,Potency,[8],inactive
COc1ccc(CN(CCN(C)C)c2ccccn2)cc1,Potency,[6],inactive
same,Potency,[7],inactive
same,Potency,[3],195 nM (active) and 213 nM (active)
same,Potency,[4],inactive
same,Potency,Papain (Carica papaya),inactive
same,Potency,[8],inactive
C[C@]12CCC(=O)C=C1CC[C@@H]1[C@@H]2C(=O)C[C@@]2(C)[C@H]1CC[C@]2(O)C(=O)CO,Potency,[6],inactive
same,Potency,[7],inactive
same,Potency,[3],inactive
same,Potency,[4],inactive
same,Potency,[8],inactive
Cc1ccc(=O)n(-c2ccccc2)c1,Potency,[6],inactive
same,Potency,[7],inactive
same,Potency,[3],inactive
same,Potency,[4],inactive
same,Potency,Papain (Carica papaya),inactive
same,Potency,[8],inactive
C#CCN(C)CCCOc1ccc(Cl)cc1Cl,Potency,[6],inactive
same,Potency,[7],inactive
same,Potency,[3],1.55 µM (active)
same,Potency,[4],30.9 µM (active)
same,Potency,Papain (Carica papaya),inactive
same,Potency,[8],inactive
NC(Cc1ccc(Cl)cc1)C(=O)O (stereo unspecified),Potency,[6],inactive
same,"% pathology change, negative = correction",[7],-28% [at 0.369 µM]
same,"activity change, negative = inhibition",[3],5.71% [at 0.91 µM]
same,"activity change, negative = inhibition",[4],10.6% [at 0.91 µM]
same,Potency,Papain (Carica papaya),inactive
same,outcome,[8],inactive [at 0.588 µM]
CN(C)C(=O)Oc1cccc([N+](C)(C)C)c1,Potency,[6],inactive
same,Potency,[7],inactive
same,Potency,[3],inactive
same,Potency,[4],inactive
same,Potency,Papain (Carica papaya),inactive
same,Potency,[8],inactive
Brc1c(NC2=NCCN2)ccc2nccnc12,Potency,[6],inactive
same,Potency,[7],inactive
same,Potency,[3],21.9 µM (active)
same,Potency,[4],inactive
same,Potency,Papain (Carica papaya),inactive
same,Potency,[8],inactive
CC[N+](C)(C)c1cccc(O)c1,Potency,[6],inactive
same,Potency,[7],inactive
same,Potency,[3],inactive
same,Potency,[4],inactive
same,Potency,Papain (Carica papaya),inactive
same,Potency,[8],inactive
CN(C)C(=O)Oc1ccc[n+](C)c1,Potency,[6],inactive
same,Potency,[7],inactive
same,Potency,[3],inactive
same,Potency,[4],inactive
same,Potency,Papain (Carica papaya),inactive
same,Potency,[8],inactive
CCCN1C[C@H](CSC)C[C@@H]2c3cccc4[nH]cc(c34)C[C@H]21,Potency,[6],inactive
same,Potency,[7],inactive
same,Potency,[3],0.055 µM (active)
same,Potency,[4],inactive
same,Potency,Papain (Carica papaya),inactive
same,Potency,[8],inactive

# From PubChem BioAssay (NCATS)
